Test results as given in PubChem BioAssay (Tox21).
“And” between values parts separate entries of the source, which are not always exact repeats. Equal values may be shown once. Records with an inconclusive call do not appear. Entries that show only a call come without a potency. The source made the active and inactive calls. Calls follow the shape of the dose curve; as a rule, active = well fitted cell-killing curve with a large enough effect in the repeat runs; inconclusive = weak or mixed curves, or effect the other way; inactive = no such curve, though single readings can be large or run the other way.

Experiment: qHTS assay to identify small molecule antagonists of the retinoid-related orphan receptor gamma (ROR-gamma) signaling pathway - cell viability counter screen (AID 1159520); also: nearly all actives have a fitted effect of over 50% in size
Conditions: Tet-on RORgamma CHO cells viability, ATP luminescence, 16 h; series mostly up to 92.4 µM
Description: U.S. Tox21 Program National Center for Advancing Translational Sciences [NCATS] NIH Chemical Genomics Center [NCGC] U.S. Environmental Protection Agency [EPA] National Institutes of Environmental Health Sciences [NIEHS] National Toxicology Program [NTP] U.S. Food and Drug Administration [FDA] Tox21 Assay Overview: Nuclear steroid hormone receptors are involved in many biological processes including inflammatory responses, cell proliferation, and apoptosis. Environmental factors or compounds disrupting these nuclear receptor pathways and gene expression may promote susceptibility to immunotoxicants and autoimmune diseases. One important group of these expression factors are the retinoid-related orphan receptors. To assess compounds that may interfere with the retinoid-related orphan receptor gamma (ROR-gamma) transcription factor, a cell-based luciferase assay was used. The CHO cell-based assay utilizes a TET-inducible ROR expression factor and ROR response element-LUC reporter gene. Reporter gene activity was induced using Doxycycline Hyclate and measured after 16 hr incubation. Tet-on ROR gamma CHO cells were used to screen against the Tox21 10K compound library for cytotoxicity by measuring the viability of the cells based on the quantitation of the ATP.
Tox21 Assay Protocol Summary: Tet-on ROR gamma CHO cells were dispensed at 1,000 cells in 4 uL of culture medium per well into white wall/solid bottom 1536-well plates using a Multidrop Combi (Thermo Scientific, Waltham, MA) dispenser. Following incubation at 37 C and 5% CO2 for 4 hr, 23 nL of compounds dissolved in DMSO, positive controls or DMSO only were transferred by a Pintool station (Kalypsys, San Diego, CA) and after 2 hr incubation at 37 C, one ul of 1 uM (final concentration) of Doxycycline Hyclate was added to all the wells by using a Flying Reagent Dispenser (FRD) (Aurora Discovery, San Diego, CA). After 16 hr incubation at 37 C and 5% CO2, 5 uL of CellTiter-Glo reagent (Promega Corporation, Madison, WI) was added to each assay plate using FRD. After 30 min incubation at room temperature, luminescence was quantified on a ViewLux plate reader (Perkin Elmer, Waltham, MA).
Potency is read from the fitted curve at half-maximal effect.

SMILES | Potency
CCN(CC)C(=S)[S-].CCN(CC)C(=S)[S-].[Zn+2] | 5.4 µM (active)
FC(F)(F)c1cccc(C2=CCN(CCc3ccc4ccccc4c3)CC2)c1 | inactive
NC(=O)c1ccc(N)nc1 | 1.22 µM (active)
O=C/C(Cl)=C(/Cl)C(=O)O | 48.5 µM (active) and 34.4 µM (active)
Clc1ccc(-c2ccccc2)cc1 | inactive
Cc1cc(C)c(C2=C(OC(=O)CC(C)(C)C)C3(CCCC3)OC2=O)c(C)c1 | inactive
CC(Cc1ccc(C(C)(C)C)cc1)CN1C[C@@H](C)O[C@@H](C)C1 (stereo not given in full) | inactive
CC(=O)OC1(c2ccccc2)CCN(CCc2ccccc2)CC1 | inactive
SCc1ccco1 | inactive
ClC(Cl)=C(Cl)Cl | inactive
Oc1ccc(C(=C(Cl)Cl)c2ccc(O)cc2)cc1 | inactive
ClCCN1CCOCC1 | inactive
CC(c1ccc(O)cc1)c1ccc(O)cc1 | inactive
CCCCCCCCCBr | inactive
ClCc1ccccc1CCl | 43.3 µM (active)
CN(CCCC(=O)c1cccnc1)N=O | inactive
N#CSCSC#N | 15.7 µM (active) and 4.28 µM (active)
C=CCC1=C(C)C(OC(=O)C2C(C=C(C)C)C2(C)C)CC1=O (stereo not given) | 61.1 µM (active)
ClC1=C(Cl)C2(Cl)C3C(Cl)C(Cl)CC3C1(Cl)C2(Cl)Cl (stereo not given) | 68.4 µM (active)
CCc1cc(C)cc(CC)c1-c1c(OC(=O)C(C)(C)C)n2n(c1=O)CCOCC2 | inactive

SMILES | Potency
N#Cc1c(-c2ccc(Cl)cc2)[nH]c(C(F)(F)F)c1Br | 0.611 µM (active)
N#C/C=C/C#N | inactive
CCCCCCCCCCCCCCCCCCn1cc[n+](C)c1 | 60.8 µM (active)
C[C@H]1O[C@@H](O[C@H]2[C@@H](O)C[C@H](O[C@H]3[C@@H](O)C[C@H](O[C@H]4CC[C@@]5(C)[C@H](CC[C@@H]6[C@@H]5CC[C@]5(C)[C@@H](C7=CC(=O)OC7)CC[C@]65O)C4)O[C@@H]3C)O[C@@H]2C)C[C@H](O)[C@@H]1O | inactive
CCOC(=O)C1(c2ccccc2)CCN(CCC(C#N)(c2ccccc2)c2ccccc2)CC1 | inactive
Cn1cc(C2=C(c3cn(C4CCN(Cc5ccccn5)CC4)c4ccccc34)C(=O)NC2=O)c2ccccc21 | inactive
CCOP(=S)(OCC)SCCS(=O)(=O)CC | inactive
CCN(CC)c1c([N+](=O)[O-])cc(C(F)(F)F)c(N)c1[N+](=O)[O-] | inactive
CC(=O)/C=C/c1ccc2c(c1)OCO2 | inactive
FC(Cl)(Cl)Cl | inactive
[Cl][Sb]([Cl])[Cl] | 48.6 µM (active)
CC1(C)C(/C=C(\Cl)C(F)(F)F)C1C(=O)OC(C#N)c1cccc(Oc2ccccc2)c1 (stereo not given) | inactive
CN(C)c1ccc(N=Nc2ccccc2)cc1 | inactive
CC(=O)[O-].CC(=O)[O-].[Hg+2] | 1.22 µM (active)
COS(=O)(=O)c1ccc(C)cc1 | inactive
N#C/C=C/c1ccccc1 | inactive
CC(C)OC(=O)C(O)(c1ccc(Cl)cc1)c1ccc(Cl)cc1 | 68.6 µM (active)
CN(C)S(=O)(=O)N(SC(F)(Cl)Cl)c1ccccc1 | 5.45 µM (active)
CC(C)Oc1cccc(NC(=O)c2ccccc2C(F)(F)F)c1 | inactive
CN(C)C(=S)S | 6.11 µM (active)
